Data taken from PubChem BioAssay (NCI).
The panel holds about 83,000 compounds, 20% with a hit somewhere; the sample as a whole holds those more often.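 Assay: single dose, 48 h. Readout: percent growth (0 = no net growth; negative = cell death). Active: <10.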 Unmarked numbers belong to inactive results. The source made the active and inactive calls.

What follows are molecules tested on U251 CNS (assay: NCI-60 one-dose screen, 48 h (100 = growth as untreated, 0 = no growth, -100 = all killed)). Settings: 10 µM unless noted.

SMILES	growth
COc1ccc(C(O)c2cc3c(N)c(C(=O)Nc4cccc(Br)c4)sc3nc2C)cc1 (configuration not stated)	15.7%
CC/C(=C(/c1ccc(Cl)cc1)c1ccc(OCCN2CCCCC2)cc1)c1ccc(OC)cc1	40.6%
CCOC(=O)c1c2c(n3cccc(F)c13)C(=O)c1ncccc1C2=O	-35.5% (active)
CC(=O)O[C@@H]1C[C@]2(C(C)C)O[C@@]1(C)[C@@H]1CCC(C)=C1[C@@H]2OC(=O)/C=C/c1ccccc1	91.2%
O=C(O)c1ccc(-n2cc(/C=N/Nc3ccccc3)c(-c3ccc(F)cc3F)n2)cc1	85.9%
O=C(NCc1ccc(Cl)cc1Cl)C1CCC(=O)N1c1cccs1 (configuration not stated)	89.4%
CCSc1oc(-c2ccccc2)nc1[P+](c1ccccc1)(c1ccccc1)c1ccccc1	15.2%
O=C1C(=O)N(Cc2ccc(-c3ccccc3)cc2)c2ccc(OC(F)(F)F)cc21	20.9%
Cc1nc2sc(C(=O)Nc3ccc(Br)cc3)c(N)c2cc1C(O)c1ccccc1 (configuration not stated)	54%
O=C(Cn1cc(CSc2nc3ccccc3o2)nn1)Nc1ccc(F)cc1F	120%
COC(=O)c1nc(-c2ccc(C)cc2)oc1S(=O)(=O)c1cccc(OC)c1	96.5%
COc1ccc(C/C(C)=C(/c2ccc(OCCN(C)C)cc2)c2ccc(OC(=O)NCc3ccccc3)cc2)cc1	45.7%
COc1ccc(/C=C(\C#N)n2nnc3cc(F)c(F)cc32)cc1	72.4%
COC(=O)c1c2c(c(C)[n+]([O-])c1C)C(=O)C(NCc1cccc(OC)c1)=CC2=O	-1.83% (active)
COc1ccc(-c2nc3cc(C(=O)NCc4ccccc4)ccc3n2C2CCCCC2)cc1	68.2%
CCN(CC)CCn1c2ccc(OC)cc2c2sc3cc(OC)ccc3c(=O)c21	20.5%
COc1ccc(C(=O)N2c3ccccc3Sc3ccccc32)c(OC)c1	24.5%
CCN1CCN(C(=O)[C@]23CCC(C)(C)C[C@@H]2C2=CC[C@@H]4[C@@]5(C)CCC(=O)C(C)(C)[C@@H]5CC[C@@]4(C)[C@]2(C)CC3)CC1	46.8%
Clc1ccc2c(NC3CCC(N4CCOCC4)CC3)ccnc2c1 (configuration not stated)	81.1%

SMILES	growth
CCCOC(=O)Nc1nc2ccc(SCC(C)C)cc2s1	49.2%
COc1ccc(Nc2ncc(Br)c(NCCCNC(=O)c3cccs3)n2)cc1	52.7%
N#Cc1c(-c2ccccc2)cc(-c2ccc(Nc3nc(Nc4ccc(Cl)cc4)nc(Nc4ccc(Cl)cc4)n3)cc2)nc1N	-35.4% (active)
COC(=O)c1c(C)c2n(c1C)C(=O)C(c1ccccc1)=C2	93.2%
COc1ccc(Nc2ncc(Br)c(NCCCNC(=O)C3CCCC3)n2)cc1	27.2%
C=CCn1c(C)nc2ccc(Nc3nc(Nc4ccc5nc(C)n(CC=C)c5c4)c4ccccc4n3)cc21	-94.2% (active)
O=C(O)c1cn(C2CC2)c2cc(N3CCN(Cc4ccc5ccccc5c4O)CC3)c(F)cc2c1=O	45.8%
N#C/C(=C\c1c(-c2ccccc2)[nH]c2ccccc12)C(N)=O	79.6%
COc1ccc(C2CC(c3ccc(Nc4nc(Nc5ccccc5)nc(Nc5ccccc5)n4)cc3)=NN2C(C)=O)cc1 (configuration not stated)	88.1%
COc1cc2c(c(OC)c1OC)CCC(c1cccc(C(=O)Nc3cccc(Cl)c3)c1)O2 (configuration not stated)	72.4%
COc1cc(OCc2cccc(Br)c2C)cc(OC)c1C=O	87%
COC1=CC(c2ccc[nH]2)=N/C1=C\c1[nH]c(C)c(C(=O)OC(C)C)c1C	-26.7% (active)
CCCc1c(OC(=O)c2ccccc2)nc2[nH]c(=O)sc2c1C	97.7%
CN(C)c1ccc(-c2c(C#N)c(N)nn2C(=O)c2ccc(NC(=O)c3ccccn3)cc2)cc1	99.3%
CC1CCN(CCOc2ccc(CNc3ccc4nc(CCC5CCCCC5)[nH]c4c3)cc2)CC1	-11.2% (active)
COc1cc2c(cc1OCCCN1CCN(CCCOc3cc4c(cc3OC)C(=O)N3CCC[C@H]3C=N4)CC1)C=CC(C)(C)O2	-98.5% (active)
Oc1c(I)cc(I)cc1CNCCN(Cc1ccccn1)Cc1ccccn1	-29.1% (active)
O=CN1N=C(c2cccc(Nc3ccnc4cc(Cl)ccc34)c2)CC1c1ccccc1 (configuration not stated)	16.9%
